Measurements reported in PubChem BioAssay AID1159580 (chemical genetic matrix, 2015).
Values joined by “and” are separate entries in the source; they are usually repeats but may differ in a detail not shown here. Identical values can stand only once. Among all 5,500 compounds or so, about 2,000 (36%) were called active. About 18% were inconclusive and are not listed. No stated cut-off is given here; in the data, active means normalized growth mostly below about 0.91 (no sharp cut-off); inconclusive means no clear call, values can overlap the other calls; inactive means mostly above about 0.92. The list shows a part of the results.

Assay: chemical genetic growth profiling, strain panel (AID 1159580);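 further: tested at 20 µM; growth read once vehicle control cultures reached saturation at 30 °C; 1 = growth at the plate median or of vehicle wells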
Settings: growth OD

Measured: normalized growth

CC[C@H]1OC(=O)[C@H](C)[C@@H](O[C@H]2C[C@@](C)(OC)[C@@H](O)[C@H](C)O2)[C@H](C)[C@@H](O[C@@H]2O[C@H](C)C[C@H](N(C)C)[C@H]2O)[C@](C)(O)C[C@@H](C)CN(C)[C@H](C)[C@@H](O)[C@]1(C)O
inactive: S. cerevisiae deletion strains, locus YAL013W, strain DEP1, stronger effect = lower value 0.993 | S. cerevisiae deletion strains, locus YBR021W, strain FUR4, stronger effect = lower value 0.96 | S. cerevisiae deletion strains, locus YBR229C, strain ROT2, stronger effect = lower value 0.988 | S. cerevisiae deletion strains, locus YCL029C, strain bik1, stronger effect = lower value 0.962 | S. cerevisiae deletion strains, locus YDL035C, strain GPR1, stronger effect = lower value 0.969 | S. cerevisiae deletion strains, locus YDL074C, strain BRE1, stronger effect = lower value 1.01 | S. cerevisiae deletion strains, locus YDL101C, strain DUN1, stronger effect = lower value 0.987 | S. cerevisiae deletion strains, locus YDL134C, strain PPH21, stronger effect = lower value 0.993 | S. cerevisiae deletion strains, locus YDL185W, strain tfp1, stronger effect = lower value 0.962 | S. cerevisiae deletion strains, locus YDL192W, strain arf1, stronger effect = lower value 0.96 | S. cerevisiae deletion strains, locus YDR101C, strain arx1, stronger effect = lower value 0.972 | S. cerevisiae deletion strains, locus YDR150W, strain NUM1, stronger effect = lower value 1 | S. cerevisiae deletion strains, locus YDR162C, strain NBP2, stronger effect = lower value 1.01 | S. cerevisiae deletion strains, locus YDR318W, strain mcm21, stronger effect = lower value 0.948 | S. cerevisiae deletion strains, locus YDR388W, stronger effect = lower value 0.978 | S. cerevisiae deletion strains, locus YDR502C, strain sam2, stronger effect = lower value 0.984 | S. cerevisiae deletion strains, locus YEL061C, strain CIN8, stronger effect = lower value 0.996 | S. cerevisiae deletion strains, locus YER110C, stronger effect = lower value 0.972 | S. cerevisiae deletion strains, locus YER155C, strain BEM2, stronger effect = lower value 0.991 | S. cerevisiae deletion strains, locus YER167W, strain BCK2, stronger effect = lower value 0.964 | S. cerevisiae deletion strains, locus YGL078C, strain dbp3, stronger effect = lower value 0.979 | S. cerevisiae deletion strains, locus YGL086W, strain mad1, stronger effect = lower value 0.951 | S. cerevisiae deletion strains, locus YGL248W, strain PDE1, stronger effect = lower value 0.992 | S. cerevisiae deletion strains, locus YGR078C, strain PAC10, stronger effect = lower value 1.02 | S. cerevisiae deletion strains, locus YGR135W, strain pre9, stronger effect = lower value 0.986 | S. cerevisiae deletion strains, locus YGR229C, strain SMI1, stronger effect = lower value 0.988 | S. cerevisiae deletion strains, locus YGR252W, strain gcn5, stronger effect = lower value 0.876 | S. cerevisiae deletion strains, locus YHR030C, strain SLT2, stronger effect = lower value 0.988 and 0.962 | S. cerevisiae deletion strains, locus YHR079C, strain IRE1 (second series), stronger effect = lower value 0.965 | S. cerevisiae deletion strains, locus YHR079C, strain IRE1, stronger effect = lower value 0.965 | S. cerevisiae deletion strains, locus YHR094C, strain hxt1, stronger effect = lower value 0.969 | S. cerevisiae deletion strains, locus YHR129C, strain ARP1, stronger effect = lower value 0.996 | S. cerevisiae deletion strains, locus YHR200W, strain rpn10, stronger effect = lower value 0.977 | S. cerevisiae deletion strains, locus YIL066C, strain RNR3, stronger effect = lower value 0.987 | S. cerevisiae deletion strains, locus YIL073C, strain SPO22, stronger effect = lower value 0.895 | S. cerevisiae deletion strains, locus YIL125W, strain kgd1, stronger effect = lower value 0.983 | S. cerevisiae deletion strains, locus YIR030C, strain dcg1, stronger effect = lower value 0.975 | S. cerevisiae deletion strains, locus YJL095W, strain BCK1, stronger effect = lower value 1.03 and 0.999 | S. cerevisiae deletion strains, locus YJL134W, strain LCB3, stronger effect = lower value 0.992 | S. cerevisiae deletion strains, locus YJL168C, strain set2, stronger effect = lower value 0.979 | S. cerevisiae deletion strains, locus YJL187C, strain SWE1 (second series), stronger effect = lower value 0.993 | S. cerevisiae deletion strains, locus YJR043C, strain POL32, stronger effect = lower value 0.966 | S. cerevisiae deletion strains, locus YJR066W, strain TOR1, stronger effect = lower value 0.956 | S. cerevisiae deletion strains, locus YJR075W, strain HOC1, stronger effect = lower value 1 | S. cerevisiae deletion strains, locus YKL009W, strain mrt4, stronger effect = lower value 0.992 | S. cerevisiae deletion strains, locus YKL068W, stronger effect = lower value 0.995 | S. cerevisiae deletion strains, locus YKL085W, strain MDH1 (second series), stronger effect = lower value 0.974 | S. cerevisiae deletion strains, locus YKL085W, strain MDH1, stronger effect = lower value 0.974 | S. cerevisiae deletion strains, locus YKL190W, strain CNB1, stronger effect = lower value 0.996 | S. cerevisiae deletion strains, locus YKR001C, strain vps1, stronger effect = lower value 0.961 | S. cerevisiae deletion strains, locus YLR039C, strain RIC1, stronger effect = lower value 0.965 | S. cerevisiae deletion strains, locus YLR058C, strain SHM2, stronger effect = lower value 0.992 | S. cerevisiae deletion strains, locus YLR102C, strain apc9, stronger effect = lower value 0.976 | S. cerevisiae deletion strains, locus YLR113W, strain HOG1, stronger effect = lower value 0.986 | S. cerevisiae deletion strains, locus YLR262C, strain YPT6, stronger effect = lower value 0.999 | S. cerevisiae deletion strains, locus YLR268W, strain sec22, stronger effect = lower value 0.994 | S. cerevisiae deletion strains, locus YLR330W, strain CHS5, stronger effect = lower value 0.991 | S. cerevisiae deletion strains, locus YLR342W, strain FKS1 (second series), stronger effect = lower value 0.963 | S. cerevisiae deletion strains, locus YLR371W, strain rom2, stronger effect = lower value 0.964 | S. cerevisiae deletion strains, locus YLR418C, strain cdc73, stronger effect = lower value 1.03 | S. cerevisiae deletion strains, locus YML016C, strain PPZ1, stronger effect = lower value 0.991 | S. cerevisiae deletion strains, locus YML032C, strain rad52, stronger effect = lower value 0.942 | S. cerevisiae deletion strains, locus YML124C, strain tub3, stronger effect = lower value 0.984 | S. cerevisiae deletion strains, locus YMR078C, strain ctf18, stronger effect = lower value 0.964 | S. cerevisiae deletion strains, locus YMR223W, strain ubp8, stronger effect = lower value 0.949 | S. cerevisiae deletion strains, locus YMR263W, strain SAP30, stronger effect = lower value 1 | S. cerevisiae deletion strains, locus YMR307W, strain GAS1, stronger effect = lower value 0.788 | S. cerevisiae deletion strains, locus YNL067W, strain RPL9B, stronger effect = lower value 1.01 | S. cerevisiae deletion strains, locus YNL128W, strain TEP1, stronger effect = lower value 1 | S. cerevisiae deletion strains, locus YNL153C, strain GIM3, stronger effect = lower value 1.03 | S. cerevisiae deletion strains, locus YNL183C, strain NPR1, stronger effect = lower value 0.92 | S. cerevisiae deletion strains, locus YNL233W, strain BNI4, stronger effect = lower value 1.01 | S. cerevisiae deletion strains, locus YNL250W, strain rad50, stronger effect = lower value 0.978 | S. cerevisiae deletion strains, locus YNL271C, strain bni1, stronger effect = lower value 0.976 | S. cerevisiae deletion strains, locus YNL298W, strain CLA4, stronger effect = lower value 0.972 | S. cerevisiae deletion strains, locus YNL307C, strain MCK1, stronger effect = lower value 0.945 | S. cerevisiae deletion strains, locus YNL322C, strain KRE1, stronger effect = lower value 0.995 | S. cerevisiae deletion strains, locus YNR052C, strain pop2, stronger effect = lower value 0.957 | S. cerevisiae deletion strains, locus YOL006C, strain TOP1, stronger effect = lower value 0.951 | S. cerevisiae deletion strains, locus YOL012C, strain htz1 1.44 | S. cerevisiae deletion strains, locus YOL147C, strain pex11, stronger effect = lower value 0.981 | S. cerevisiae deletion strains, locus YOR061W, strain CKA2, stronger effect = lower value 0.972 | S. cerevisiae deletion strains, locus YOR069W, strain VPS5, stronger effect = lower value 0.989 | S. cerevisiae deletion strains, locus YOR136W, strain idh2, stronger effect = lower value 0.969 | S. cerevisiae deletion strains, locus YOR144C, strain elg1, stronger effect = lower value 0.976 | S. cerevisiae deletion strains, locus YOR184W, strain ser1, stronger effect = lower value 0.973 | S. cerevisiae deletion strains, locus YOR231W, strain MKK1, stronger effect = lower value 0.968 | S. cerevisiae deletion strains, locus YOR316C, strain cot1, stronger effect = lower value 0.978 | S. cerevisiae deletion strains, locus YPL055C, strain LGE1, stronger effect = lower value 1.01 | S. cerevisiae deletion strains, locus YPL241C, strain CIN2, stronger effect = lower value 0.994 | S. cerevisiae deletion strains, locus YPL256C, strain CLN2, stronger effect = lower value 0.963 | S. cerevisiae deletion strains, locus YPR119W, strain clb2, stronger effect = lower value 0.981 | S. cerevisiae deletion strains, locus YPR141C, strain kar3, stronger effect = lower value 0.98 | S. cerevisiae deletion strains, locus YPR163C, strain tif3, stronger effect = lower value 0.974 | S. cerevisiae deletion strains, locus YPR167C, strain met16, stronger effect = lower value 0.984 | S. cerevisiae deletion strains, strain wtn01, stronger effect = lower value 0.978 | S. cerevisiae strains, strain wild type, stronger effect = lower value 0.982
